Activity calls are given as the source filed them. The call rests on the fitted dose curve; in most records, active means well fitted activation curve with a large enough effect in the repeat runs; inconclusive means weak or mixed curves; inactive means flat fitted curve, though single readings scatter.
Experiment: Caspase-3/7 induction in CHO-K1 cells by small molecules, qHTS assay (AID 1346980); further: nearly all actives have a fitted effect of over 15% in size
Conditions: CHO-K1 caspase-3/7 induction, Caspase-Glo luminescence, 17 h; series mostly up to 92.4 µM; caspase-3/7 activation: at the top concentration
Source text: National Center for Advancing Translational Sciences [NCATS]
NIH Chemical Genomics Center [NCGC]
U.S. Environmental Protection Agency [EPA]
National Institutes of Environmental Health Sciences [NIEHS]
National Toxicology Program [NTP]
Apoptosis is a process of programmed cell death and plays a central role in the development of multicellular organisms. It is a highly regulated process and induces cell death by activating caspases, which are the members of cysteine aspartic acid-specific protease (caspase) family. Caspases involved in apoptosis are classified by their mechanism of action as initiator caspases (caspase-2, -8, -9 and -10) and executioner caspases (caspase-3, -6, and -7). Inhibition of apoptosis results in number of cancers, autoimmune diseases, inflammatory diseases and viral infection. To identify small molecule compounds that induce apoptosis, a homogeneous, luminescent Caspase-Glo 3/7 assay was used. Wild type CHO-K1 cells were used to screen Tox21 libraries for identifying caspase-3/7 activity inducers.
CHO-K1 cells were dispensed at 1,500 per well in 5uL of culture medium into white solid bottom 1536-well plates (Corning Life Sciences, Corning, NY) using a Multidrop Combi (Thermo Scientific, Waltham, MA) dispenser. The assay plates were incubated at 37 C and 5% CO2 for 5hr, and then 23nL of compounds dissolved in DMSO and positive control were transferred using a Pintool station (Wako, San Diego, CA). The assay plates were incubated at 37C and 5% CO2 for 17hr. For caspase-3/7 activity read, 4uL of Caspase-Glo 3/7 reagent (Promega Corporation, Madison, WI) was added to each well of the assay plates using Flying Reagent Dispenser (FRD, Aurora Discovery, San Diego, CA) and incubated the assay plates at room temperature for 30min. The luminescence signal was quantified using a ViewLux plate reader (Perkin Elmer, Shelton, CT).
On the % scale 0 is the no-effect control and ±100 the full control effect; potency means the concentration at half of the fitted maximal effect.

SMILES | caspase-3/7 activation | Potency
CCOC(=O)COc1cc(-c2nn(C)c(OC(F)F)c2Cl)c(F)cc1Cl | -0.0907% (inactive) | 
NNC(=O)c1cccnc1 | -2.03% (inactive) | 
CCCCC(O)(Cn1cncn1)c1ccc(Cl)cc1Cl (stereo not given) | -1.2% (inactive) | 
CC1C(=O)C[C@]2(C(C)C)C[C@H]12 (stereo not given in full) | 1.28% (inactive) | 
CCCC(=O)Cl | 0.273% (inactive) | 
CCC(C)(NC(=O)c1cc(Cl)c(C)c(Cl)c1)C(=O)CCl (stereo not given) |  | 21.8 µM (active)
CC1(C)CCC(Cc2ccc(Cl)cc2)C1(O)Cn1cncn1 (stereo not given) | -0.424% (inactive) | 
Nc1nc(N)nc(N)n1 | -0.0395% (inactive) | 
CN(N=O)c1ccc([N+](=O)[O-])cc1 | 0.326% (inactive) | 
O=C(O)C1(c2ccc3c(c2)OC[C@H](Cc2ccc(-c4ccccc4)cc2)[C@H]3O)CCCC1 | 2.77% (inactive) | 
O=C(CBr)c1ccccc1 | 4.57% (inactive) | 
O=C(O)COc1ccc(Cl)cc1 | -1.86% (inactive) | 
CCOS(C)(=O)=O | 1.37% (inactive) | 
NC(=O)C(Cl)(Cl)Cl | 0.0144% (inactive) | 
C=CC(=O)OCC(C)C | -0.424% (inactive) | 
CC(Cl)C(C)Cl (stereo not given) | -0.221% (inactive) | 
O=C(NC(=O)c1c(F)cccc1F)Nc1cc(Cl)c(Oc2ncc(C(F)(F)F)cc2Cl)c(Cl)c1 | -0.121% (inactive) | 
O=[N+]([O-])c1cc(C(F)(F)F)cc([N+](=O)[O-])c1Cl | 0.0328% (inactive) | 
CC(=O)[C@H]1CC[C@H]2[C@@H]3CC[C@H]4C[C@](C)(O)CC[C@]4(C)[C@H]3CC[C@]12C | -0.426% [at 42.5 µM] (inactive) | 
O=C(N[C@H](c1ccccc1)[C@@H]1CN2CCC1CC2)c1c(Cl)ccc(C(F)(F)F)c1Cl | 0.385% (inactive) | 

SMILES | caspase-3/7 activation | Potency
[O-][Cl+]O | -0.0035% (inactive) | 
IC(I)=C(I)I |  | 4.86 µM (active)
C=CC[C@]1(O)CC[C@H]2[C@@H]3CCC4=CC(=O)CCC4=C3C=C[C@@]21C | -0.887% [at 42.5 µM] (inactive) | 
CNP(=O)(OC)Oc1ccc(C(C)(C)C)cc1Cl (stereo not given) | -1.65% (inactive) | 
Cl/C=C\C[N+]12CN3CN(CN(C3)C1)C2 | 0.495% (inactive) | 
CC(Cl)Cl | -0.498% (inactive) | 
C[C@@H]1CC[C@H]2[C@@H](C)C(=O)O[C@@H]3O[C@@]4(C)CC[C@@H]1[C@]32OO4 | -0.0405% [at 42.5 µM] (inactive) | 
CCN(C)N=O | -1.05% (inactive) | 
N#Cc1ccc(Cl)cc1 | -0.238% (inactive) | 
COP(=S)(Oc1cc(Cl)c(Br)cc1Cl)c1ccccc1 (stereo not given) | 1.24% (inactive) | 
ClCc1ccccc1 | -0.0606% (inactive) | 
N#CCC#N | 4.04% (inactive) | 
CN1C[C@H](CNC(=O)OCc2ccccc2)C[C@@H]2c3cccc4c3c(cn4C)C[C@H]21 | 1.78% [at 42.5 µM] (inactive) | 
NCC(CC(=O)O)c1ccc(Cl)cc1 (stereo not given) | -0.192% [at 0.349 µM] (inactive) | 
C=COC(C)=O | -0.635% (inactive) | 
Cc1c(F)c(F)c(COC(=O)C2C(/C=C(\Cl)C(F)(F)F)C2(C)C)c(F)c1F (stereo not given) | 0.315% (inactive) | 
CCO[C@H]1O[C@@H]2OC3(C)CC[C@H]4[C@H](C)CC[C@@H]([C@H]1C)[C@@]24OO3 | -0.283% [at 42.5 µM] (inactive) | 
C[C@]12CC[C@H]3[C@@H](CCC4=CC(=O)CC[C@@H]43)[C@@H]1CC[C@@H]2OC(=O)CCC1CCCCC1 | 1.21% [at 42.5 µM] (inactive) | 
CC(=O)CCC(C)=O | -1.22% (inactive) | 
O=S1(=O)OC(c2cc(Br)c(O)c(Br)c2)(c2cc(Br)c(O)c(Br)c2)c2ccccc21 | -5.4% (inactive) | 

Source: PubChem BioAssay (Tox21)
